Screens deposited in PubChem by National Center for Advancing Translational Sciences (NCATS).
Shown are actives, neighbours in structure and some others; about 3% of the full set was active somewhere.
Tau FP inhib: tau fibrillization inhibition (FP). P10636. K18 P301L tau heparin fibrillization, Alexa594 FP, 6 h. Potency, µM (doses to about 57.7 µM), inactives show at the top dose activity, negative = inhibition, hits mostly inhibitors. 280,000 compounds, 0.39% hits. AID 1468; note: potency is the fitted concentration of half-maximal effect; nearly all actives have a fitted effect of over 55% in size
Target sequence (P10636 561-689 P618L limits assumed): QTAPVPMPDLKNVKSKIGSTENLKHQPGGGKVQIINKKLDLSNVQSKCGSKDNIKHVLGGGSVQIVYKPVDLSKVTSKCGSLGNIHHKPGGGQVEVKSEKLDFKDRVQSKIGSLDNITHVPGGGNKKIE
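K18 P301L tau (15 uM unlabeled/0.24 uM Alexa 594-labeled, final) + compound + heparin 20 uM final; 100 mM NaOAc pH 7; 6 hr 37 C; ThT 30 uM final added, 1 hr RT; FP ex 555/em 632 nm.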
Tau fluor counter: counter-screen for tau fibril formation inhibitors | tau K18 P301L Alexa594 fluorescence, heparin fibrillization | AID 1463 | 280,000 compounds, 0.93% hits | Potency, µM (highest dose often 57.7 µM), for the others: top-dose activity change, negative = decrease; note: potency is the fitted concentration of half-maximal effect; nearly all actives have a fitted effect of over 55% in size
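Human K18 P301L tau (15 uM unlabeled plus 0.24 uM Alexa 594-labeled, final) in 100 mM sodium acetate pH 7 was mixed with compound and 20 uM heparin and incubated 6 hr at 37 C.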
KDM4E inh: inhibitors of human JMJD2E histone demethylase; 230,000 compounds, 1.6% hits; Potency, µM (titrated, usually from 57.1 µM), for inactives: top-dose activity change, negative = inhibition, hits mostly inhibitors; JMJD2E catalytic domain, FDH-coupled NADH fluorescence (FDH is formaldehyde dehydrogenase); AID 2147; B2RXH2; active = well fitted inhibition curve with a large enough effect, not every such curve was filed as active; inconclusive = small, poorly fitted or top-dose-only effect, or another doubt; inactive = no such curve, though single readings can be large or run the other way;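 note: potency is the fitted concentration of half-maximal effect; 0% = wells with enzyme and -100% = buffer wells without enzyme; nearly all actives have a fitted effect of over 50% in size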
Target sequence (B2RXH2 1-337 limits assumed): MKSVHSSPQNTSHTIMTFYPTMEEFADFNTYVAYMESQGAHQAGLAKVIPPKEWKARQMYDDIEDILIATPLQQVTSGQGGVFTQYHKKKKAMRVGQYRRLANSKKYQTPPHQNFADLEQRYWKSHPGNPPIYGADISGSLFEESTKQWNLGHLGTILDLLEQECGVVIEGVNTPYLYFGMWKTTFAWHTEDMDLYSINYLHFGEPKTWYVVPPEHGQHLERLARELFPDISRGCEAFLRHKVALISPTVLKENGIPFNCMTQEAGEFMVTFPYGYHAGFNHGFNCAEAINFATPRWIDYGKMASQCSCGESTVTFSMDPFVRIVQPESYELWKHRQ
Tau fibril ThT: blocks human tau fibril formation measured by thioflavin T; recombinant tau K18 P301L (four-repeat tau fragment), heparin-induced fibrillization, ThT fluorescence; Potency, µM (highest dose often 57.4 µM), for the others: at the top dose activity, negative = inhibition, hits mostly inhibitors; 270,000 compounds, 2.1% hits; AID 1460; note: potency is the fitted concentration of half-maximal effect; nearly all actives have a fitted effect of over 55% in size
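Heparin-induced (20 uM) aggregation of recombinant human K18 P301L tau, 15 uM unlabeled with 0.24 uM labeled, pH 7 acetate buffer, 6 hr at 37 C with compound. Fibrils quantified by 30 uM ThT fluorescence after 1 hr ambient incubation.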
FBPA coupling cs: coupling enzyme interference in Giardia aldolase counter-screen; coupling enzyme system counterscreen, AmpLite Red fluorescence; activity change, negative = inhibition, % at 58.2 µM, hits read low; 290,000 compounds, 0.67% hits; AID 2472; in the data active = activity change below about -30%
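Activity here indicates interference with the coupling reaction, not aldolase inhibition. Compounds at 57.5 uM final met coupling enzymes for 10 min at RT; substrate and AmpLite Red detection followed, with a 525/598 nm fluorescence read after 20 min.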
An asterisk follows results filed as active; ! = repeats disagree; [ ] = dose if it differs, or a comment. Unless noted, calls come from the whole dose curve; as a rule, active = well fitted curve in the direction sought with a large enough effect; inconclusive = small, poorly fitted or top-dose-only effect, or another doubt; inactive = no such curve, though single readings can be large; an effect the other way counts as inactive or inconclusive. Unless noted, % is set by controls: 0 for no effect and ±100 for the full control effect.

`N=C1S/C(=C\c2ccc(-c3cccc(Cl)c3)o2)C(=O)N1c1nccs1` gave Tau FP inhib 5%, Tau fluor counter -25%, KDM4E inh 9%, Tau fibril ThT 3.5µM* and FBPA coupling cs 5.
O=C(CCc1nnc2n(Cc3ccccc3Cl)c(=O)c3ccccc3n12)Nc1ccc(F)cc1 was read as Tau FP inhib -16%, Tau fluor counter -16% and Tau fibril ThT 4%.
CCN(Cc1ccccc1)c1ccc(/C=N/NS(=O)(=O)c2cccc([N+](=O)[O-])c2)cc1 was read as Tau FP inhib 18%, Tau fluor counter 7.9µM*[quencher], KDM4E inh inconclusive, Tau fibril ThT inconclusive and FBPA coupling cs 1.
Screening COc1ccccc1Nc1nc(-c2cccs2)cs1 returned Tau FP inhib 1%, Tau fluor counter inconclusive, KDM4E inh -17%, Tau fibril ThT 14µM* and FBPA coupling cs -5.
For COc1ccc2c(c1)-c1nc(/N=C/c3ccc(O)c(OC)c3)sc1CC2 the results were Tau FP inhib inconclusive, Tau fluor counter -24%, KDM4E inh inconclusive, Tau fibril ThT 32µM* and FBPA coupling cs -24.
CCCCCc1ccc(-c2ccc(Br)cc2)nc1 was read as Tau FP inhib 0%, Tau fluor counter -6% and Tau fibril ThT -10%.
Cc1ccc2nc(-c3ccccc3O)c(Nc3ccccc3C)n2c1 was read as Tau FP inhib -3%, Tau fluor counter -10% and Tau fibril ThT -13%.
For COC(=O)CCC(=O)OC1(C)C(=O)C2=CN(CCc3ccccn3)C(c3ccc(OC)cc3)=CC2=C(Br)C1=O (stereo unspecified) the results were Tau FP inhib 1%[11.6 µM], Tau fluor counter -9%[11.6 µM], KDM4E inh -21%[11.4 µM], Tau fibril ThT -9%[11.5 µM] and FBPA coupling cs -8.
Screening Cc1ccc(-c2noc(CN(C(=O)COc3cc(C)cc(C)c3C)C(C)C)n2)cc1 returned Tau FP inhib -5%, Tau fluor counter -22% and Tau fibril ThT inconclusive.
CCc1ccc2c(c1)/C(=N/N(C)C(=S)NC)C(=O)N2 was read as Tau FP inhib -5%, Tau fluor counter -24%, KDM4E inh 2%, Tau fibril ThT 32µM* and FBPA coupling cs 1.
Screening Cc1ccccc1CN1C(=O)c2ccccc2S(=O)c2ccc(C(=O)NCc3ccccc3)cc21 (stereo unspecified) returned Tau FP inhib -8%, Tau fluor counter -26% and Tau fibril ThT -10%.
C=C(C(=O)OCC)C(=O)c1ccccc1 was read as Tau FP inhib inconclusive, Tau fluor counter -3%, KDM4E inh -3%, Tau fibril ThT 0% and FBPA coupling cs 2.
Screening O=C1/C(=C/c2ccc(O)c(O)c2)Oc2cc(O)ccc21 returned Tau FP inhib 4%, Tau fluor counter inconclusive, KDM4E inh 16µM*, Tau fibril ThT 14µM* and FBPA coupling cs -7.
Screening CCN(CC)CCNC(=O)c1ccc(N2CCCCC2)c(NS(=O)(=O)c2ccc(C)cc2)c1 returned Tau FP inhib -2%, Tau fluor counter -17%, KDM4E inh inconclusive, Tau fibril ThT -5% and FBPA coupling cs -3.
Screening C/C(=N/Nc1ccc(C(=O)O)cc1)c1ccc(O)c(O)c1O returned Tau FP inhib inconclusive, Tau fluor counter -22%, KDM4E inh 8.9µM*, Tau fibril ThT 11µM* and FBPA coupling cs -34*.
For O=[N+]([O-])c1ccc(-c2ccc(/C=N/O)o2)cc1 the results were Tau FP inhib -2%, Tau fluor counter -23%, KDM4E inh 8%, Tau fibril ThT 7.1µM* and FBPA coupling cs 1.
For Cc1ccc(NC2=Nc3ccccc3N3C2=Nc2c(c(C)nn2-c2ccccc2)C3c2ccc(O)c(O)c2)cc1 (stereo unspecified) the results were Tau FP inhib -3%, Tau fluor counter inconclusive, KDM4E inh 28µM*, Tau fibril ThT -12% and FBPA coupling cs -3.
`CC(C)(C)OC(=O)NCc1ccc(NC(=O)c2nc[nH]c2C(=O)N[C@@H](Cc2ccccc2)C(=O)OC(C)(C)C)cc1` gave Tau FP inhib 8.9µM*, Tau fluor counter inconclusive, KDM4E inh inconclusive, Tau fibril ThT inconclusive and FBPA coupling cs -12.
For CCCCCCCCCCCCOCCOCCOCCOCCOCCOCCOCCOCCOCCO the results were FBPA coupling cs 3.
`CC1=NN(C(N)=S)C(=O)C1N=Nc1c(Br)cc(Br)cc1Br` (stereo unspecified) gave FBPA coupling cs 9.
CC(C)c1ccc(NC(=O)C2CCCN2S(=O)(=O)c2ccc3nc(-c4ccccc4)[nH]c3c2)cc1 (stereo unspecified) was read as Tau FP inhib 14µM*, Tau fluor counter 11µM*[quencher] and Tau fibril ThT 9%.
`COc1ccc2c(CNCCc3ccccc3OC)c(C(=O)O)n(Cc3ccc(F)cc3Cl)c2c1` gave Tau FP inhib 4%, Tau fluor counter -15% and Tau fibril ThT inconclusive.
Screening COc1ccc(OC)c(/C(C)=N/Nc2ccc(C(=O)O)cc2)c1 returned Tau FP inhib -5%, Tau fluor counter 13%, KDM4E inh inconclusive, Tau fibril ThT 7% and FBPA coupling cs 14.
`O=C1c2ccccc2C(=O)c2c1ccc(O)c2O` gave Tau FP inhib -7%, Tau fluor counter inconclusive, KDM4E inh 14µM*, Tau fibril ThT 8.9µM* and FBPA coupling cs 0.
CC(C)CCNC(=O)C(=O)Nc1c2c(nn1-c1ccc(Cl)cc1)CSC2 was read as Tau FP inhib -7%, Tau fluor counter 6% and Tau fibril ThT 0%.
CC1(C)C2CCC1(C)C(OCC[N+](C)(C)CC(=O)OC1CCCCC1)C2 (stereo unspecified) was read as Tau FP inhib 10%, Tau fluor counter 8%, KDM4E inh 2%, Tau fibril ThT -7% and FBPA coupling cs 3.
Screening O=c1c(O)c(-c2ccc(O)c(O)c2)oc2c(OC3OC(CO)C(O)C(O)C3O)c(O)cc(O)c12 (stereo unspecified) returned Tau FP inhib inconclusive, Tau fluor counter -28%, KDM4E inh 2%, Tau fibril ThT 14µM* and FBPA coupling cs 4.
Screening CCCNC(=O)N1CCCN(S(=O)(=O)c2ccc3c(ccn3CC)c2)CC1 returned Tau FP inhib 1%, Tau fluor counter -1% and Tau fibril ThT -4%.
`CC(=O)C1=C(O)C(=O)N(CCC(=O)O)C1c1ccccc1[N+](=O)[O-]` (stereo unspecified) gave Tau FP inhib 4%, Tau fluor counter -2%, KDM4E inh -12%, Tau fibril ThT -1% and FBPA coupling cs 1.
For CCNc1ccc(Br)cc(C(=O)/C=C/c2ccc3c(c2)OCO3)c1=O the results were Tau FP inhib inconclusive, Tau fluor counter inconclusive, KDM4E inh 14µM*, Tau fibril ThT 11µM* and FBPA coupling cs -29.
`CCN(CC)CCNC(=O)c1ccc2c(c1NCCO)C(=O)c1ccccc1C2=O` gave Tau FP inhib 0%, Tau fluor counter inconclusive, KDM4E inh -8%, Tau fibril ThT 16µM* and FBPA coupling cs -31*.
COc1cc(-c2nc3ccc(Cl)cn3c2Nc2ccc3c(c2)OCO3)ccc1O was read as Tau FP inhib 11%, Tau fluor counter 14µM*[quencher] and Tau fibril ThT inconclusive.
For Cc1ccc(/C([O-])=C(/C(=S)NCc2ccco2)[n+]2ccccc2)cc1 the results were Tau FP inhib -5%, Tau fluor counter -18%, KDM4E inh 5%, Tau fibril ThT inconclusive and FBPA coupling cs -13.
For C[C@H](N)C(=O)NCC(=O)N[C@H]1CSSC[C@@H](C(=O)O)NC(=O)[C@H](CO)NC(=O)[C@H]([C@@H](C)O)NC(=O)[C@H](Cc2ccccc2)NC(=O)[C@H]([C@@H](C)O)NC(=O)[C@H](CCCCN)NC(=O)[C@@H](Cc2c[nH]c3ccccc23)NC(=O)[C@H](Cc2ccccc2)NC(=O)[C@H](Cc2ccccc2)NC(=O)[C@H](CC(N)=O)NC(=O)[C@H](CCCCN)NC1=O the results were FBPA coupling cs -2.
